The source of these data is PubChem BioAssay.

The nature of test [1]: binders of probe aFSTL3 on microarray, primary screen, stem cell growth factor project, biochemical, small-molecule microarray, fluorescence 635/667 (AID 1064).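 Note: measures binding of the biotinylated anti-FSTL3 antibody to printed compounds.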 The note with it: higher = more signal.
Test [2] is described as follows: binders from COS7 lysate, DM2A8 probe, primary screen, torsin A project, cell lysate, small-molecule microarray, fluorescence 635/667 (AID 1065). As to conditions: higher = more signal, COS7 lysate expressing mutant human TOR1A.
A short description of test [3]: binders of probe aFGF2 on microarray, primary screen, stem cell growth factor project, biochemical, small-molecule microarray, fluorescence 635/667 (AID 1067).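 Note: measures binding of biotinylated aFGF2 protein to printed compounds on slides; z-score merges feature fluorescence and signal-to-noise across triplicate slides.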 The note with it: higher = more signal.
A short description of test [4]: binders of probe aFGF10 on microarray, primary screen, stem cell growth factor project, biochemical, small-molecule microarray, fluorescence 635/667 (AID 1071).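 Note: score merges 667 nm spot intensity and signal to noise from triplicate slides.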 As to conditions: higher = more signal.
Test [5] addresses Neurogenic locus notch homolog protein 2 (Homo sapiens) (UniProt Q04721). Kind of test: Notch2 binders on small-molecule microarrays, primary screen, biochemical, small-molecule microarray, 635 nm fluorescence, stem cell growth factors (AID 1073). The note with it: Notch2 binding, higher = more signal.
Test [6] has as its target Pro-neuregulin-1, membrane-bound isoform (Homo sapiens) (UniProt Q02297). Kind of test: NRG1 binders on small-molecule microarrays, primary screen, psychiatric disease protein project, biochemical, small-molecule microarray, fluorescence 635/667 (AID 1075).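 Note: score combines 667 nm spot fluorescence with signal to noise.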 As to conditions: NRG1 binding, 635 nm fluorescence, higher = more signal.
The test system of test [7] is Neuregulin-1 EGF-like domain. The test is described as follows: binders of neuregulin-1 EGF-like domain, primary screen, biochemical, small-molecule microarray, 635 nm fluorescence (AID 1081).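 Note: binding of the protein to compounds printed on small-molecule microarray slides.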 The note with it: small-molecule microarray binding, higher = more signal.
A short description of test [8]: FRG1 promoter luciferase signal modulators, primary screen, FRG1 inhibition for FSHD, cell-based, C2C12 myotubes, firefly/Renilla luciferase, luminescence (AID 1084). The note with it: higher = more signal, called active from +8 up or from −8 down.
A short description of test [9]: binders of probe aFST on microarray, primary screen, stem cell growth factor project, biochemical, small-molecule microarray, fluorescence 635/667 (AID 1086).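 Note: score merges 667 nm fluorescence with signal-to-noise of each printed compound spot.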 As to conditions: higher = more signal.
Test [10] in a line: binders of probe aHhip on microarray, primary screen, stem cell growth factor project, biochemical, small-molecule microarray, fluorescence 635/667 (AID 1087).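 Note: score merges spot fluorescence at 667nm with spot signal to noise ratio.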 The note with it: higher = more signal.

Calls of active or inactive are those of the source.

Sequence of Neurogenic locus notch homolog protein 2 (Homo sapiens) (Q04721 whole entry, looked up, canonical isoform): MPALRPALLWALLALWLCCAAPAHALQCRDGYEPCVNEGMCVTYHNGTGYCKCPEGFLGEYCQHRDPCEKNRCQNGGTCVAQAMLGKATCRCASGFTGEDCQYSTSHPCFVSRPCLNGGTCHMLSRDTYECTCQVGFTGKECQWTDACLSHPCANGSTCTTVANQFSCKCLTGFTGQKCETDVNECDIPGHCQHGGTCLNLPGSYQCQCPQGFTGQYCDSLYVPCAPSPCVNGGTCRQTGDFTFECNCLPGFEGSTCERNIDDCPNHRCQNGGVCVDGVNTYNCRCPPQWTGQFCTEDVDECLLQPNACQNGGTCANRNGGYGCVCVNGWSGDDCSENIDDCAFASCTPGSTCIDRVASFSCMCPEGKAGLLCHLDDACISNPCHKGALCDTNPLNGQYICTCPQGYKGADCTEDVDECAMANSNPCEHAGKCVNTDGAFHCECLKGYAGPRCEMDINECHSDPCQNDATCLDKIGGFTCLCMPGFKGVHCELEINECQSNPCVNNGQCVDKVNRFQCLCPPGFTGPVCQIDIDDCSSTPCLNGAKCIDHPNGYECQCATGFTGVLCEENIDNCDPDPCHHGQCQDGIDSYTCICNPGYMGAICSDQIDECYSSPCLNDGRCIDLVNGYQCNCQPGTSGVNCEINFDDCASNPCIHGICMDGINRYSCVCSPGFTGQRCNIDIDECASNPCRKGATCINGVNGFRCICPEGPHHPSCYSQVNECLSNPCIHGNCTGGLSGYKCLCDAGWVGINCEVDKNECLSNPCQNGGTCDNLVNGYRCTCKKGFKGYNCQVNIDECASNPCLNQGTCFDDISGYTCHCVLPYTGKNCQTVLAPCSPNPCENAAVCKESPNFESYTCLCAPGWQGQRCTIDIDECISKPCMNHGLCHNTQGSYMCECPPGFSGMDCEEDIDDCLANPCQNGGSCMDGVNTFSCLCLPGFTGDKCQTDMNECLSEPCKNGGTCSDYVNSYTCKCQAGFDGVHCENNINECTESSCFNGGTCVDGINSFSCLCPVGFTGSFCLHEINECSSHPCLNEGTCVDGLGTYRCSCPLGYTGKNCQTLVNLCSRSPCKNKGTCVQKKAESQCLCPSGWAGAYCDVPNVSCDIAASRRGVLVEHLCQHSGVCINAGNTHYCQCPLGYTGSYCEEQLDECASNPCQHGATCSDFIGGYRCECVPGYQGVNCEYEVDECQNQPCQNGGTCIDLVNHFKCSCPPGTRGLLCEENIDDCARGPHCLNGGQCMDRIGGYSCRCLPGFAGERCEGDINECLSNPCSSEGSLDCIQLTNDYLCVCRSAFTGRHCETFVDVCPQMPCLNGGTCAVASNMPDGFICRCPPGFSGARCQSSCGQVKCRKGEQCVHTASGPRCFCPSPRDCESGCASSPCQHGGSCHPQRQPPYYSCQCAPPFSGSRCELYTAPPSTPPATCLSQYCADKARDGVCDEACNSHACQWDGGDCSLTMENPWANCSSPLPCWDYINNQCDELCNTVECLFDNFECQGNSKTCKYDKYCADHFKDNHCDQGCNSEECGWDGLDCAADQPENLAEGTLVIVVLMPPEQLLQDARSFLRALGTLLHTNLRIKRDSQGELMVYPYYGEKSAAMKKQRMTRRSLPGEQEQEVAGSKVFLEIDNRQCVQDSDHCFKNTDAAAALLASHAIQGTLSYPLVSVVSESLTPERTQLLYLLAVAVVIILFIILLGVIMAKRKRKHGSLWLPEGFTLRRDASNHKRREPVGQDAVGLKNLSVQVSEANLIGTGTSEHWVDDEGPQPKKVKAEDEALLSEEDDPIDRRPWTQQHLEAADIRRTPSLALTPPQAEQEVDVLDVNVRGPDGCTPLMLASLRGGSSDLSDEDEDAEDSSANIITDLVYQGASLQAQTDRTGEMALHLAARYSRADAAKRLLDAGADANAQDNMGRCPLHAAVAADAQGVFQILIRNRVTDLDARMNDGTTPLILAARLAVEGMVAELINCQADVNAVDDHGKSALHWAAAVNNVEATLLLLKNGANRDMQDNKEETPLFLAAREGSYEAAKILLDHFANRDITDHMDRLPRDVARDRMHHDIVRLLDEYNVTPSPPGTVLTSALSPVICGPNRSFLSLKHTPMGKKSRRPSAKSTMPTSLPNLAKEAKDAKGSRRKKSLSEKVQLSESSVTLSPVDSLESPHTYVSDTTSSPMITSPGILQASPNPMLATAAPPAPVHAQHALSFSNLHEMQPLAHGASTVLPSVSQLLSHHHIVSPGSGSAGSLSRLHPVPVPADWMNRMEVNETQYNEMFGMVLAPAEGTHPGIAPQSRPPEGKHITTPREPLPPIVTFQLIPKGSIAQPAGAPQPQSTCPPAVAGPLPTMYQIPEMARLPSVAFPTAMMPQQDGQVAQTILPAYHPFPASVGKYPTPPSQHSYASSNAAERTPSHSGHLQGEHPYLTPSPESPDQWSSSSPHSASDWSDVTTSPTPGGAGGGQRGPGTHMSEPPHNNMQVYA
Sequence of Pro-neuregulin-1, membrane-bound isoform (Homo sapiens) (Q02297 whole entry, looked up, the tested form may be a part, canonical isoform): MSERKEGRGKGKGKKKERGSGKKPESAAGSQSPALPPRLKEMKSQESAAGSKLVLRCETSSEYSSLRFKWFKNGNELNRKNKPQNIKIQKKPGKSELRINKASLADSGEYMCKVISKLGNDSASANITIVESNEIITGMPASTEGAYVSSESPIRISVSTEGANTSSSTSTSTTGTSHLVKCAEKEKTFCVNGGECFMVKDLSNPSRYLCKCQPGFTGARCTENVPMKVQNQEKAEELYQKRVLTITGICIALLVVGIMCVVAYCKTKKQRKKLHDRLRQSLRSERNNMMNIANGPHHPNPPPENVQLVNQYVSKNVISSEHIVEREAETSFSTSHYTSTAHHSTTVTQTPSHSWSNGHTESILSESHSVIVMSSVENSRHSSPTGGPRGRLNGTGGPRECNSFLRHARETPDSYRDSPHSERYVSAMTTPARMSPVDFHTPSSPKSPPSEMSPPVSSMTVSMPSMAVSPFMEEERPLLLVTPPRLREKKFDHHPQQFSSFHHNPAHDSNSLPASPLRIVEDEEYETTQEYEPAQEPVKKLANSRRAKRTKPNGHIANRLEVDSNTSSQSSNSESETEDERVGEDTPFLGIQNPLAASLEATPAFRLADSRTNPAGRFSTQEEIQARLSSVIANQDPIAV

As to `CC(C)C[C@@H]1NC(=O)[C@H]2C[C@@H](C(=O)NCCCCCNC(=O)CS)[C@@H](c3cccc(OCCO)c3)N2C1=O`, the composite z-score in test [1] was -0.197; in test [2], 0.235; in test [3], -0.0474; in test [4], 0.387; in test [5] it was 1.25; in test [6] it was 1.03. Further, the composite z-score in [7] was 1.31; in [9] it was 0.707; in test [10], -0.173. Further, in [8], the z-score is 0.209 (inactive).
As for `CCOC(=O)C[C@H]1[C@H](OC(=O)c2ccc(-c3ccccc3)cc2)[C@@H](NC(=O)c2ccc3ccccc3c2)c2cc(OCCCO)ccc2N1C(=O)Cc1ccc(OC)cc1`, the composite z-score in [1] was -0.325; in test [2], 0.228; in test [3] it was 0.0325; in test [4], 0.0493; in test [5], 0.425; in [6], 0.15. Besides, the composite z-score in test [7] was -0.733; in [9], 0.628; in test [10], -0.134. In addition, the z-score in test [8] is 1.21 (inactive).
For `NCCCCCNC(=O)[C@H]1C[C@H]2C(=O)NCC(=O)N2[C@H]1c1cccc(OCCO)c1`, the composite z-score in test [1] is 0.257; in test [2], 0.759; in [3], -0.0337; in [4] it was -0.0838; in test [5] it was 0.709; in test [6], 1.17. In addition, the composite z-score in test [7] worked out at 1.43; in test [9] it was 0.95; in [10] it was 0.165. Moreover, the z-score in [8] is 1.11 (inactive).
Turning to `O=C1c2ccccc2[C@@]2(Cc3ccccc3N(Cc3ccccc3)C2=O)[C@H](c2ccc(CO)cc2)N1C1CCCCC1`, the composite z-score in [1] is -0.382; in test [2], -0.832; in [3], -0.152; in test [4] it was -0.0341; in [5], -0.203; in test [6], 0.662. For the same compound, the composite z-score in [7] is 1.37; in test [9], -0.244; in test [10] it was -0.201. Besides, in test [8], the z-score is -0.0414 (inactive).
Turning to `CCOC(=O)C1=CCC(C(C)(C)C)N(S(=O)(=O)c2ccc(C)cc2)C1` (stereo not given), the composite z-score in test [1] is -0.735; in test [2], 2.2; in test [3], 0.0954; in test [4], 1.23; in [5], 1.49; in test [6] it was 0.673. Also, the composite z-score in test [7] was determined as 1.19; in test [9], 0.533; in test [10], 0.0139. In addition, in [8], the z-score was -2.07 (inactive).
`COC(=O)[C@@]1(Cc2ccccc2)[C@H]2c3cc(C(=O)N4CCCC4)n(C)c3C[C@H]2CN1C(=O)c1ccccc1`: the composite z-score is 0.483 in [1]; -0.207 in test [2]; 0.107 in test [3]; -0.0646 in [4]; 1.67 in test [5]; 1.51 in [6]. Further, the figures for the composite z-score in test [7], in [9] and in test [10] were 1.25, 0.882 and 1.72, respectively. The z-score in [8] is 0.121 (inactive).
As to `CN1C=C(C(=O)OCCS(C)(=O)=O)C(C(=O)OCCS(C)(=O)=O)=CC(CCCO)=CC1C1CC1` (stereo not given), the composite z-score in test [1] was -0.135; in [2], 0.0461; in test [3] it was -0.128; in test [4], 0.427; in test [5], 0.213; in [6], 1.04. Also, the composite z-score is 1.25 in test [7], -0.0228 in test [9] and -0.0618 in test [10]. In addition, the z-score in test [8] was -0.483 (inactive).
As to `O=c1cccc(CCc2ccccc2)o1`, the composite z-score in test [1] was -0.587; in [2], -0.322; in test [3], -0.0909; in test [4], 0.0466; in test [5] it was -0.321; in test [6] it was 0.93. In addition, the composite z-score in test [7] was 1.16; in [9], -0.104; in [10], 0.0251. In addition, the z-score in test [8] was 1.17 (inactive).
Regarding `CCOC(=O)C[C@H]1[C@H](OC(=O)c2ccc(-c3ccccc3)cc2)[C@@H](NC(=O)c2ccc(-c3ccccc3)cc2)c2cc(OCCCO)ccc2N1C(=O)Cc1ccc(OC)cc1`, the composite z-score was -0.263 in [1]; -0.0676 in [2]; -0.0525 in test [3]; 0.0168 in [4]; 0.306 in test [5]; 0.168 in [6]. For the same compound, the composite z-score in test [7] was -0.489; in test [9] it was 0.425; in [10], -0.226. Further, in test [8], the z-score was 0.712 (inactive).
Consider `COC(=O)C[C@@H]1C[C@H](C)[C@]2(O1)C(=O)N(Cc1ccccc1)c1ccc(NC(C)=O)cc12`, for which the composite z-score in test [1] is -0.589; in test [2], 0.108; in test [3] it was -0.144; in test [4], 0.315; in [5], 0.381; in test [6], -0.12. For the same compound, the values for the composite z-score in test [7], in [9] and in test [10] were 0.443, -0.0507 and 0.0012, respectively. For the same compound, in test [8], the z-score was 0.74 (inactive).
`O=C1O[C@H](c2ccccc2)[C@H](c2ccccc2)N2[C@H]1[C@@H](C(=O)N1CCN(c3ncccn3)CC1)[C@]1(C(=O)Nc3ccccc31)[C@H]2c1ccc(OCCO)cc1`: the composite z-score was -0.371 in test [1]; 0.0417 in test [2]; -0.106 in test [3]; 0.309 in [4]; 1.18 in [5]; 0.0248 in test [6]. The composite z-score in test [7] is 1.31; in [9] it was 0.348; in [10], 0.34. Moreover, the z-score in test [8] is 1.03 (inactive).
In the case of `CCOC(=O)C[C@H]1[C@H](OC(=O)c2ccc(C(=O)c3ccccc3)cc2)[C@@H](NC(=O)C2CCCCC2)c2cc(OCCCO)ccc2N1C(=O)c1ccccc1`, the composite z-score was -0.379 in test [1]; -0.248 in test [2]; -0.0478 in [3]; 0.494 in [4]; 1.02 in [5]; 0.857 in [6]. In addition, the composite z-score came to 0.95 in test [7], 0.253 in [9] and 0.682 in test [10]. The z-score in test [8] was -0.541 (inactive).
Turning to `O=C(CS)NCCCCCCNC(=O)[C@@H]1C[C@@H]2C(=O)N3CCC[C@H]3C(=O)N2[C@@H]1c1ccc(O)cc1`, the composite z-score in [1] is 0.525; in [2] it was 0.0083; in [3], -0.111; in test [4], 0.589; in test [5], -0.473; in test [6] it was 0.494. Besides, the composite z-score in test [7] was 1.38; in test [9], -0.28; in [10], -0.254. The z-score in test [8] was 0.999 (inactive).
On to `CN1C(=O)C2C(C1=O)C1C=C(CCCO)C2C(c2cccs2)N1C` (stereo not given), for which the composite z-score in [1] is -0.855; in test [2], 1.65; in test [3], -0.2; in [4], 0.524; in [5] it was -0.508; in test [6], 0.822. The composite z-score in test [7] was 1.19; in test [9] it was -0.225; in [10], -0.579. The z-score in test [8] was 0.22 (inactive).
Regarding `COc1cc(CO)ccc1OC(C)=O`, the composite z-score is -0.651 in [1]; 0.336 in test [2]; -0.0279 in test [3]; 0.28 in test [4]; 0.382 in [5]; 0.34 in test [6]. Moreover, the composite z-score in test [7] is 0.707; in [9], 0.195; in [10], 0.122. Further, in test [8], the z-score is -0.847 (inactive).
Consider `Cc1cc(C)c(C(O)C2C=CC3C(=O)N(C)C(=O)C3N2Nc2ccccc2)c(C)c1` (stereo not given), for which the composite z-score in test [1] amounted to 1.19; in test [2], 0.732; in [3] it was 0.462; in [4], 0.93; in test [5], 1.64; in [6], 1.26. Moreover, the composite z-score amounted to 1.27 in [7], 2.01 in [9] and 0.872 in [10]. In [8], the z-score was 0.016 (inactive).
In the case of `CCOC(=O)C1=CC[C@@H](c2ccccc2)N(S(=O)(=O)c2ccc(C)cc2)[C@H]1C(=O)OCC`, the composite z-score was 0.138 in test [1]; -0.0127 in [2]; 0.338 in [3]; 0.641 in [4]; 1.25 in test [5]; -0.196 in test [6]. The composite z-score in [7] is 1.03; in test [9], 0.603; in [10] it was -0.108. The z-score in test [8] is -2.4 (inactive).
